This assay is described as follows: cytotoxicity dependent on PAX8, dose response, cell-based, plate reader, dry powder (AID 743049).

Molecules are shown by their SMILES. Results with a measured potency or affinity are listed apart. Inconclusive results are not listed. Activity calls are given as the source filed them. No rule for the calls is given here.

On to `COc1ccccc1C#Cc1ccc([C@@H]2[C@@H](C#N)N(C(=O)C3CCCCC3)[C@H]2CO)cc1`, for which the compound was called inactive.

With `Cc1ccccc1CNC(=O)C1CCCN(c2nnc(C)c3c(C)n(-c4ccccc4)nc23)C1` (configuration not stated), the compound was classed as inactive.

The record behind these values is PubChem BioAssay AID743049 (Broad Institute, 2013).
